Shown are actives, neighbours in structure and some others; about 13% of the full set was active somewhere.
HCV inh: inhibitors of hepatitis C virus infection; Huh7.5.1 HCVcc-Cre infection, luciferase reporter, 44 h; Potency, µM (series often up to 41.8 µM), for inactives: at the highest dose activity change, negative = inhibition, most hits filed as inhibitors; 340,000 tested, 3.4% active; AID 651820; note: potency is the fitted concentration of half-maximal effect
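A cell-based infection assay in which seeded cells (1,000 per well) receive test compound after 4 h, are inoculated with HCVcc-Cre at approximately 0.5 moi, and are incubated 44 h before luminescence detection.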
Pf growth 48h: inhibits P. falciparum growth in the first generation, 48 h; Potency, µM (titrated, usually from 28.7 µM), without a hit: top-dose activity change, negative = inhibition, usual class: inhibitors; P. falciparum luciferase growth in erythrocytes, 48 h; AID 504832; 310,000 tested, 5.9% active; note: potency is the fitted concentration of half-maximal effect
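Parasite viability was followed by luminescence of a genomically integrated firefly luciferase. Cultures held 0.1% parasitemia at 2% hematocrit (final), incubated under 5% CO2 at 37 C.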
HCMV inh: inhibitors of human cytomegalovirus | HFF cells, HCMV-luciferase reporter, 72 h; stronger effect = lower value | activity change, negative = inhibition, % at 57.5 µM | 410,000 tested, 4.5% active | AID 1259415; in the data active = activity change below about -60%; inconclusive = no clear call, values can overlap the other calls; inactive = above about -39%
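After 16 h attachment at 37C, HFF cells received test compound and HCMV-luciferase (1 PFU/cell); reporter luminescence read 72 h later, data normalized against buffer-only and known inhibitor Salinomycin.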
Pf growth 96h: P. falciparum growth inhibition at 96 hour, primary screen for plastid delayed-death inhibitors; P. falciparum luciferase reporter growth, 96 h; Potency, µM (highest dose often 28.7 µM), inactives show at the top dose activity change, negative = inhibition, usual class: inhibitors; 320,000 tested, 6.9% active; AID 504834; note: potency is the fitted concentration of half-maximal effect
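Luminescence readout: decreased luciferase signal marks inhibited growth of reporter-expressing P. falciparum in infected red cells (2% hematocrit, 0.05% parasitemia final), exposed to compound two generations (96 h, 37 C, 5% CO2).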
Numbers without * were called inactive; i = inactive; ? = inconclusive; nt = no result given; + = active, no number; [ ] = another dose, or the depositor's remark. Unless noted, calls come from the whole dose curve; as a rule, active = well fitted inhibition curve with a large enough effect; inconclusive = small, poorly fitted or top-dose-only effect, or another doubt; inactive = no such curve, though single readings can be large or run the other way. % is set by controls: 0 for no effect and ±100 for the full control effect.

SMILES	HCV inh	Pf growth 48h	HCMV inh	Pf growth 96h
CCCCOP(=O)(c1ccc(N(C)C)cc1)C(Nc1ccccc1)c1ccccc1 (stereo unspecified)	?	?	-18	15µM*
Cc1cccc(-n2nc(C)c(C(=O)N3CCN(c4ccccc4)CC3)c2-n2cccc2)c1	nt	nt	+	nt
O=C(Nc1ccccc1)C1=C(Nc2ccccc2)CSC1	nt	nt	-33	nt
C/C(N)=C(/C#N)C(=O)CSc1nc2cc(Cl)ccc2s1	8.9µM*	22%	-20	45%
COc1ccc(OCC(=O)NC2CC(=O)N(c3ccc4c(c3)OCCO4)C2)cc1 (stereo unspecified)	nt	nt	13	nt
COc1ccccc1NC(=O)C1CCCN(S(=O)(=O)c2cccc3nsnc23)C1 (stereo unspecified)	-28%	nt	-17	3.3µM*
O=C(N/N=C\c1ccc2c(c1)OCO2)c1ccco1	0%	196%	103	-8%
COc1ccc(N2CCN(C(c3ccccc3F)c3sc4nc(-c5ccco5)nn4c3O)CC2)cc1 (stereo unspecified)	nt	nt	-2	nt
O=C(C[C@H]1C(=O)N(CCc2ccccc2)C[C@@H]1Cc1ccccc1)Nc1ccccc1	-19%	?	6	10µM*
Cc1nc(NC(=O)c2cc3c(s2)CCCCC3)sc1C(=O)N(C)C	11µM*	19%	1	nt
CCCOc1ccc(Cc2c(Cl)nc(SC)nc2N(C)C)cc1	?	1%	-67*	?
COc1ccc(C(=O)CCC(=O)NCc2cc(OC)cc(OC)c2)cc1	-9%	?	-10	1%
CCCn1ccc2c(OCC(=O)Nc3cc(C)ccc3C)cccc2c1=O	nt	nt	-3	nt
Cc1c(C(=O)O)c2cc(O)ccc2n1-c1ccccc1	-8%	0%	12	8%
COc1ccccc1OCCn1c(NC(=O)c2ccccc2Cl)nc2ccccc21	nt	nt	31	nt
S=C(NN=C1CCCCC1=NNC(=S)N1CCOCC1)N1CCOCC1	nt	nt	-23	nt
COc1ccccc1CNC(=O)CCS(=O)(=O)c1ccc2c(c1)oc(=O)n2C	nt	nt	13	nt
Cc1ccc(-c2noc(CCC(=O)NCCN3CCN(Cc4ccccc4)CC3)n2)cc1	?	?	?	17%
COc1ccccc1CNc1nc(-c2ccco2)nn1S(C)(=O)=O	nt	nt	-5	nt
COCc1cc(N2CCN(C(=O)OC(C)(C)C)C[C@@H]2C)ccc1N1CC[C@H](O)C1	nt	nt	76	nt
COc1ccccc1C(=O)/C=C/c1ccc(N2CCCCC2)c([N+](=O)[O-])c1	11µM*	?	-80*	7.4µM*
CN1CCN(C(=O)c2cc3nc(-c4ccccc4)cc(-c4ccccc4)n3n2)CC1	11µM*	?	-2	nt
CCN(C(=O)Cn1c(=O)oc2cc(S(=O)(=O)N3CCCCCC3)ccc21)c1cccc(C)c1	nt	nt	-11	nt
CSc1ncc(CN2CCc3c([nH]c4ccccc34)C2c2cccc(O)c2)cn1 (stereo unspecified)	-16%	4.1µM*	-22	-53%
COc1cccc2[nH]c3c(N4CCCCC4)ncnc3c12	-2%	?	56	23%
SMILES	HCV inh	Pf growth 48h	HCMV inh	Pf growth 96h
COc1ccc(NC(=O)Cc2csc(COc3cccc(C)c3)n2)c(OC)c1	nt	nt	2	nt
COc1cccc(-c2nc(NC(C)(C)C)c3ccccc3n2)c1O	?	10µM*	11	?
Cc1ccc(-n2c([S-])c(C(=O)NC(C)c3ccccc3)[n+]3ccccc23)cc1 (stereo unspecified)	-14%	?	?	?
COc1cccc(-c2nc(CS(=O)(=O)CC(=O)NCCc3ccc(Cl)cc3)c(C)o2)c1	nt	nt	-18	nt
COc1ccc(CSc2nc(CSC)cc(N3CCOCC3)n2)cc1	-19%	12µM*	42	?
COc1ccc(S(=O)(=O)N2CCOCC2)cc1Br	11%	2%	-20	-12%
NC(=S)NN=Cc1c[nH]c2nccnc12	nt	nt	-18	nt
Nc1ccc(N=Nc2ccccc2)c2cccnc12	2.5µM*	50%	389	14%
O=C(c1cc2nc(-c3ccccc3)cc(-c3ccccc3)n2n1)N1CCN(C(=O)c2ccco2)CC1	14µM*	?	-9	-24%[5.75 µM]
OC(CNc1nc2ccccc2s1)c1ccccc1 (stereo unspecified)	-17%	13µM*	?	-29%
O=C(Nc1ccc(F)cc1F)c1ccc2c(O)c(S(=O)(=O)c3ccc(Cl)cc3)c(=O)[nH]c2c1	nt	nt	-5	nt
O=C(O)c1ccc2c(c1)C(=O)N([C@H](Cc1ccc(Cl)cc1)C(=O)O)C2=O	nt	?	nt	0%
Cc1cc(OCC(=O)Nc2ccccc2N2CCOCC2)c(C(C)C)cc1Cl	?	?	-66*	?
COc1ccc([C@@H]2[C@@H](C(=O)N3CCOCC3)CC(=O)N2S(=O)(=O)c2ccc(F)cc2)cc1	nt	nt	4	nt
CCCOc1ccc(-c2cn3ccccc3n2)cc1	?	448%	-64*	?
Cc1cc(NC(=O)c2ccc(C(C)(C)C)cc2)no1	14%	nt	82	nt
COC(=O)c1sc(N)c(C(=O)OC)c1COC(=O)CCNS(=O)(=O)c1ccc(C)cc1	?	?	-14	10µM*
Cc1cc(C)n(S(=O)(=O)c2ccccc2[N+](=O)[O-])n1	4%	?	-60*	3%
COc1ccccc1N1CCN(C(=O)C(Sc2ccccc2)c2ccccc2)CC1 (stereo unspecified)	11µM*	13µM*	16	7%
C=CCOc1ccc(CNc2nccs2)cc1OC	10µM*	37%	13	?
CC(C)Nc1nc(-c2ccncc2)nc(-c2ccc(Cl)cc2)c1C#N	-7%	?	-39	?
C/C(=N\S(=O)(=O)c1ccc(C)cc1)N1CCN(S(=O)(=O)c2ccccc2)C1	-11%	46%	32	46%
COc1ccccc1N1CCN(C(CNC(=O)C(=O)NCCc2ccccc2)c2cccnc2)CC1 (stereo unspecified)	nt	nt	-40	nt
c1ccc(N2CCN(c3ncnc4c3nc3n4CCCCC3)CC2)cc1	nt	nt	-76*	nt
CC1CCCN(S(=O)(=O)c2ccc(NC(=O)CN3CCCCC3)cc2)C1 (stereo unspecified)	-16%	-8%	-37	?
CN(C(=O)C1=CC(c2ccc3c(c2)OCO3)=NS(=O)(=O)N1C)c1ccccc1	nt	nt	24	nt
Cc1cc(C)c(C(N)=O)c(SCC(=O)c2cc(C)n(-c3cc(C)on3)c2C)n1	2.2µM*	nt	?	nt
Cn1cc(-c2cc3cnc(Nc4ccc5c(c4)OCO5)cc3n2C)cn1	nt	nt	-7	nt
CCNC(=O)C1(C)CCN(C(=O)c2ccc(OC(F)F)cc2)C1 (stereo unspecified)	nt	nt	-30	nt
Cc1ccc(C)c(S(=O)(=O)N2CCN(C(C)C(=O)Nc3ccccc3-c3ccccc3)CC2)c1 (stereo unspecified)	?	9.3µM*	-13	4.1µM*

Source: PubChem (National Center for Advancing Translational Sciences (NCATS))
